How the values were obtained:
Experiment in all cases: SPOT peptide array binding signal intensity (averaged, normalized) (arbitrary units (background-subtracted, floor 0; scale differs between SH3 domains)); higher = stronger binding of the SH3 domain to the peptide
SpBzz1-D2 = target: SpBzz1-D2
Method: (§1)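 GST-tagged SH3 domains from S. cerevisiae (Sc), A. gossypii (Ag), C. albicans (Ca) and S. pombe (Sp) were incubated at 10 ug/ml overnight at 4 C on cellulose SPOT membranes carrying 292 synthetic 15-mer peptides mined from the S. cerevisiae proteome (cysteines replaced by serines). Binding was detected with anti-GST antibody, HRP secondary and chemiluminescence, quantified with Genespotter, and reported as normalized spot intensities averaged over biological replicates.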

SpCyk3 = target: SpCyk3
Method: as §1

SpHof1 = target: SpHof1
Method: as §1

SpHof1-2 = target: SpHof1-2
Method: as §1

SpHof1-3 = target: SpHof1-3
Method: as §1

SpHse1 = target: SpHse1
Method: as §1

SpLsb1 = target: SpLsb1
Method: as §1

SpLsb4 = target: SpLsb4
Method: as §1

SpMyo1 = target: SpMyo1
Method: as §1

SpNbp2 = target: SpNbp2
Method: as §1

SpPex13 = target: SpPex13
Method: as §1

SpRvs167 = target: SpRvs167
Method: as §1

SpSla1-D1-D2 = target: SpSla1-D1-D2
Method: as §1

SpSla1-D3 = target: SpSla1-D3
Method: as §1

AgAbp1 = target: AgAbp1
Method: as §1

AgBbc1 = target: AgBbc1
Method: as §1

AgBem1-D1 = target: AgBem1-D1
Method: as §1

AgBzz1-D1 = target: AgBzz1-D1
Method: as §1

AgBzz1-D2 = target: AgBzz1-D2
Method: as §1

AgCyk3 = target: AgCyk3
Method: as §1

AgFus1 = target: AgFus1
Method: as §1

AgHof1 = target: AgHof1
Method: as §1

AgHse1 = target: AgHse1
Method: as §1

AgLsb1 = target: AgLsb1
Method: as §1

AgLsb4 = target: AgLsb4
Method: as §1

AgMyo5 = target: AgMyo5
Method: as §1

AgNbp2 = target: AgNbp2
Method: as §1

AgRvs167 = target: AgRvs167
Method: as §1

AgSho1 = target: AgSho1
Method: as §1

AgSla1-D1-D2 = target: AgSla1-D1-D2
Method: as §1

AgSla1-D3 = target: AgSla1-D3
Method: as §1

CaAbp1-D1 = target: CaAbp1-D1
Method: as §1

CaAbp1-D2 = target: CaAbp1-D2
Method: as §1

CaBbc1 = target: CaBbc1
Method: as §1

CaBem1-D1 = target: CaBem1-D1
Method: as §1

CaBzz1-D1 = target: CaBzz1-D1
Method: as §1

CaBzz1-D2 = target: CaBzz1-D2
Method: as §1

CaCyk3 = target: CaCyk3
Method: as §1

CaFus1 = target: CaFus1
Method: as §1

CaHof1 = target: CaHof1
Method: as §1

CaHse1 = target: CaHse1
Method: as §1

CaLsb1 = target: CaLsb1
Method: as §1

CaLsb4 = target: CaLsb4
Method: as §1

CaMyo5 = target: CaMyo5
Method: as §1

CaNbp2 = target: CaNbp2
Method: as §1

CaRvs167 = target: CaRvs167
Method: as §1

CaRvs167-3 = target: CaRvs167-3
Method: as §1

CaSho1 = target: CaSho1
Method: as §1

CaSla1-D1-D2 = target: CaSla1-D1-D2
Method: as §1

CaSla1-D3 = target: CaSla1-D3
Method: as §1

ScAbp1 = target: ScAbp1
Method: as §1

ScBbc1 = target: ScBbc1
Method: as §1

ScBem1-D1 = target: ScBem1-D1
Method: as §1

ScBzz1-D1 = target: ScBzz1-D1
Method: as §1

ScBzz1-D2 = target: ScBzz1-D2
Method: as §1

ScCyk3 = target: ScCyk3
Method: as §1

ScFus1 = target: ScFus1
Method: as §1

ScHof1 = target: ScHof1
Method: as §1

ScHse1 = target: ScHse1
Method: as §1

ScLsb1 = target: ScLsb1
Method: as §1

ScLsb2 = target: ScLsb2
Method: as §1

ScLsb3 = target: ScLsb3
Method: as §1

ScLsb4 = target: ScLsb4
Method: as §1

ScMyo3 = target: ScMyo3
Method: as §1

ScMyo5 = target: ScMyo5
Method: as §1

ScNbp2 = target: ScNbp2
Method: as §1

ScPex13 = target: ScPex13
Method: as §1

ScRvs167 = target: ScRvs167
Method: as §1

ScSho1 = target: ScSho1
Method: as §1

ScSla1-D1-D2 = target: ScSla1-D1-D2
Method: as §1

ScSla1-D3 = target: ScSla1-D3
Method: as §1

SpAbp1-D1 = target: SpAbp1-D1
Method: as §1

SpBbc1 = target: SpBbc1
Method: as §1

SpBzz1-D1 = target: SpBzz1-D1
Method: as §1

## KIRRSSLMIPNPQQF
SpBzz1-D2
  SPOT peptide array binding signal intensity: ≤ 0
SpCyk3
  SPOT peptide array binding signal intensity: 6
SpHof1
  SPOT peptide array binding signal intensity: 94.5
SpHof1-2
  SPOT peptide array binding signal intensity: 24
SpHof1-3
  SPOT peptide array binding signal intensity: 241
SpHse1
  SPOT peptide array binding signal intensity: 184
SpLsb1
  SPOT peptide array binding signal intensity: 5.5
SpLsb4
  SPOT peptide array binding signal intensity: 144
SpMyo1
  SPOT peptide array binding signal intensity: 9.5
SpNbp2
  SPOT peptide array binding signal intensity: 33
SpPex13
  SPOT peptide array binding signal intensity: 162
SpRvs167
  SPOT peptide array binding signal intensity: 17.3
SpSla1-D1-D2
  SPOT peptide array binding signal intensity: 8
SpSla1-D3
  SPOT peptide array binding signal intensity: 68

## RPPRPPPKPLHLRTE
AgAbp1
  SPOT peptide array binding signal intensity: 1720
AgBbc1
  SPOT peptide array binding signal intensity: 559
AgBem1-D1
  SPOT peptide array binding signal intensity: 113
AgBzz1-D1
  SPOT peptide array binding signal intensity: 270
AgBzz1-D2
  SPOT peptide array binding signal intensity: 69
AgCyk3
  SPOT peptide array binding signal intensity: ≤ 0
AgFus1
  SPOT peptide array binding signal intensity: 5.5
AgHof1
  SPOT peptide array binding signal intensity: 50
AgHse1
  SPOT peptide array binding signal intensity: 178
AgLsb1
  SPOT peptide array binding signal intensity: 27
AgLsb4
  SPOT peptide array binding signal intensity: 52
AgMyo5
  SPOT peptide array binding signal intensity: 8.25
AgNbp2
  SPOT peptide array binding signal intensity: 1310
AgRvs167
  SPOT peptide array binding signal intensity: 12.3
AgSho1
  SPOT peptide array binding signal intensity: 836
AgSla1-D1-D2
  SPOT peptide array binding signal intensity: 28
AgSla1-D3
  SPOT peptide array binding signal intensity: 14
CaAbp1-D1
  SPOT peptide array binding signal intensity: 913
CaAbp1-D2
  SPOT peptide array binding signal intensity: 4480
CaBbc1
  SPOT peptide array binding signal intensity: 626
CaBem1-D1
  SPOT peptide array binding signal intensity: 314
CaBzz1-D1
  SPOT peptide array binding signal intensity: 1940
CaBzz1-D2
  SPOT peptide array binding signal intensity: 405
CaCyk3
  SPOT peptide array binding signal intensity: 29
CaFus1
  SPOT peptide array binding signal intensity: 61.5
CaHof1
  SPOT peptide array binding signal intensity: 1
CaHse1
  SPOT peptide array binding signal intensity: 1310
CaLsb1
  SPOT peptide array binding signal intensity: 0.5
CaLsb4
  SPOT peptide array binding signal intensity: 1080
CaMyo5
  SPOT peptide array binding signal intensity: 2
CaNbp2
  SPOT peptide array binding signal intensity: 567
CaRvs167
  SPOT peptide array binding signal intensity: 67
CaRvs167-3
  SPOT peptide array binding signal intensity: 4.75
CaSho1
  SPOT peptide array binding signal intensity: 148
CaSla1-D1-D2
  SPOT peptide array binding signal intensity: 1990
CaSla1-D3
  SPOT peptide array binding signal intensity: 97.5
ScAbp1
  SPOT peptide array binding signal intensity: 3670
ScBbc1
  SPOT peptide array binding signal intensity: 57.5
ScBem1-D1
  SPOT peptide array binding signal intensity: 4
ScBzz1-D1
  SPOT peptide array binding signal intensity: 49
ScBzz1-D2
  SPOT peptide array binding signal intensity: 26
ScCyk3
  SPOT peptide array binding signal intensity: 1
ScFus1
  SPOT peptide array binding signal intensity: 8
ScHof1
  SPOT peptide array binding signal intensity: 0.5
ScHse1
  SPOT peptide array binding signal intensity: 131
ScLsb1
  SPOT peptide array binding signal intensity: 90
ScLsb2
  SPOT peptide array binding signal intensity: 8
ScLsb3
  SPOT peptide array binding signal intensity: 2810
ScLsb4
  SPOT peptide array binding signal intensity: 58
ScMyo3
  SPOT peptide array binding signal intensity: 72.8
ScMyo5
  SPOT peptide array binding signal intensity: 163
ScNbp2
  SPOT peptide array binding signal intensity: 1770
ScPex13
  SPOT peptide array binding signal intensity: 1500
ScRvs167
  SPOT peptide array binding signal intensity: 375
ScSho1
  SPOT peptide array binding signal intensity: 1530
ScSla1-D1-D2
  SPOT peptide array binding signal intensity: 2390
ScSla1-D3
  SPOT peptide array binding signal intensity: 4.5
SpAbp1-D1
  SPOT peptide array binding signal intensity: 2570
SpBbc1
  SPOT peptide array binding signal intensity: 6
SpBzz1-D1
  SPOT peptide array binding signal intensity: 1060
SpBzz1-D2
  SPOT peptide array binding signal intensity: 43
SpCyk3
  SPOT peptide array binding signal intensity: ≤ 0
SpHof1
  SPOT peptide array binding signal intensity: 65
SpHof1-2
  SPOT peptide array binding signal intensity: 15.5
SpHof1-3
  SPOT peptide array binding signal intensity: 237
SpHse1
  SPOT peptide array binding signal intensity: 216
SpLsb1
  SPOT peptide array binding signal intensity: 582
SpLsb4
  SPOT peptide array binding signal intensity: 1950
SpMyo1
  SPOT peptide array binding signal intensity: 318
SpNbp2
  SPOT peptide array binding signal intensity: 22
SpPex13
  SPOT peptide array binding signal intensity: 17
SpRvs167
  SPOT peptide array binding signal intensity: 865
SpSla1-D1-D2
  SPOT peptide array binding signal intensity: 13.5
SpSla1-D3
  SPOT peptide array binding signal intensity: 4

From the supplement of paper PMC4466140
